# The full list was thinned out, with hits kept by preference.
# RMI FANCM FP: disruptors of RMI1/RMI2 association with MM2 peptide – biochemical, fluorescence polarization, human, primary screen; RMI core complex (RMI1/RMI2) binding to FANCM MM2 peptide, human; actives 0.58% (n = 70,000); AID 1159607, 2016; FP signal (polarization) at 33 µM; RMI core complex with F-MM2 peptide; active compounds read low; in the data active means FP signal below about 40
# * = called active by the depositor.
SMILES,RMI FANCM FP
Cc1ccc(-c2csc(NC(=O)c3ccc([N+](=O)[O-])s3)n2)cc1,55
NNC(=O)c1nn(-c2ccccc2)c(=O)c2c(N)scc12,24*
CC(C)(C)NC[C@H](O)COc1cccc2c1CCCC2=O,55
CC(=O)Nc1ccc(NC(=O)CSc2ccc(S(=O)(=O)C(F)(F)F)cc2[N+](=O)[O-])cc1,66
Brc1ccc(-c2ccc(-c3nnc(-c4ccco4)o3)o2)cc1,73
Cc1cc(C(=O)NCCOc2cccc(C(F)(F)F)c2)ccc1[N+](=O)[O-],61
CCOC(=O)C1=C(N)C(=O)N(c2ccccc2)C1,57
Cc1ccsc1C1C2=C(CCCC2=O)Nc2c1c(=O)n(C)c(=O)n2C (stereo unspecified),55
O=C(Nc1ccc(S(=O)(=O)Nc2ncccn2)cc1)c1cnc2n(c1=O)CCS2,20*
COC(=O)c1sc2ccccc2c1NC(=S)NC(=O)c1ccc(Cl)cc1,63
O=[N+]([O-])c1cnc(Sc2ccc(C(F)(F)F)cn2)s1,58
CCCN1CCCc2cc(CCNS(=O)(=O)c3ccc(Br)cc3)ccc21,139
Oc1c(C=C2N=c3ccccc3=N2)sc(=S)n1-c1ccccc1F,23*
Nc1ccc(Oc2cccnc2)nc1,-6*
Cn1c(=O)c2cc(C(=O)Nc3ccc(C(F)(F)F)cc3)sc2n(C)c1=O,64
Cc1nc2ccc(NC(=O)C(C)Oc3ccc4c(c3)OCO4)cc2c(=O)n1-c1ccccc1 (stereo unspecified),64
COc1cc(C)c(C)cc1S(=O)(=O)NCC(c1ccsc1)N1CCc2ccccc2C1 (stereo unspecified),78
O=C(CC(SCc1ccco1)c1ccc(C(F)(F)F)cc1)c1cccs1 (stereo unspecified),113
O=C(CC1CCCCN1S(=O)(=O)c1cccs1)Nc1cc(F)ccc1F (stereo unspecified),67
CC1CCCCN1C(=O)C12CCC(C)(/C(=N\O)C1)C2(C)C (stereo unspecified),25*
COc1ccc(-c2c(C#N)c(SCC(=O)c3ccc4c(c3)OCO4)nc3c2C(=O)CC(C)(C)C3)cc1,143
O=C1c2c(O)ccc([N+](=O)[O-])c2C(=O)c2c(O)ccc([N+](=O)[O-])c21,-25*
S=c1[nH]cc2ccccn12,18*
O=C1C(NS(=O)(=O)c2ccccc2)=CC(=NS(=O)(=O)c2ccc(F)cc2)c2ccccc21,58
O=C1c2cccc3c([N+](=O)[O-])ccc(c23)C(=O)N1Cc1cccnc1,-13
SMILES,RMI FANCM FP
CC(=O)OCC(=O)[C@@]1(O)CCC2C3CCC4=CC(=O)CC[C@]4(C)C3C(=O)C[C@@]21C (stereo partly specified),64
COC(=O)c1ccc2nc(NC(=O)c3cc(-c4cccs4)nc4ccccc34)sc2c1,85
CCCOc1ccc(-c2cc(C(=O)N=Nc3c(O)[nH]c4ccccc34)[nH]n2)cc1,58
Cc1nnc2sc(SCC(=O)N3CCC(C)CC3)nn2c1=O,61
Cc1ccc(N=C2C=C(SC#N)C(=O)C(SC#N)=C2)cc1,-16*
O=[N+]([O-])c1ccc(N=NS(=O)(=O)c2ccc([N+](=O)[O-])cc2)cc1,66
CSc1ccccc1NC(=O)c1cc2nc(C)ccc2o1,58
CCn1ccc2c(O)cccc2c1=O,70
Cc1nc(-n2nc(-c3ccco3)cc2NC(=O)c2cc3ccccc3o2)[nH]c(=O)c1C,23*
O=C1c2ccc(O)c(O)c2C(=O)c2c(O)ccc(O)c21,43
CS(=O)(=O)c1ccc(C(=O)Nc2nc(-c3cc(Cl)ccc3Cl)cs2)cc1,52
C/C(=N/O)c1sc2ccccc2c1C,59
O=C(O)/C=C/c1ccc(S(=O)(=O)NCCCC(=O)O)cc1,64
O=C(Nc1nnc(CSc2ccccc2)o1)c1ccccc1,60
Cn1cnc2c(NC3CCCC3)ncnc21,50
COc1ccccc1NC(=O)c1ccnn1C,69
CC(NC(=O)OC(C)(C)C)C(N)=O (stereo unspecified),52
O=[N+]([O-])c1ccccc1O[C@@H]1O[C@H](CO)[C@H](O)[C@H](O)[C@H]1O,60
CN(Cc1cnc2nc(N)nc(N)c2n1)c1ccc(C(=O)NC(CCC(=O)O)C(=O)O)cc1 (stereo unspecified),63
